According to PubChem BioAssay AID1159580 (chemical genetic matrix, 2015):
Screen size: about 5,500 compounds; about 2,000 (36%) were called active. About 18% were inconclusive and are not listed. Rule as the data show it: active = normalized growth mostly below about 0.91 (no sharp cut-off); inconclusive = no clear call, values can overlap the other calls; inactive = mostly above about 0.92. The list shows a part of the results.

Experiment: chemical genetic growth profiling, strain panel (AID 1159580);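 also: tested at 20 µM; growth read once vehicle control cultures reached saturation at 30 °C; 1 = growth at the plate median or of vehicle wells; lower values mean less growth of the strain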
Details: growth OD

Measured: normalized growth

CC(=O)/C=C\[C@@H]1[C@@]2(C)CCCC(C)(C)C2CC[C@@]1(C)O (some centres not stated)
inactive: S. cerevisiae deletion strains, locus YJR075W, strain HOC1, hits give low values 0.982 | S. cerevisiae deletion strains, locus YKL009W, strain mrt4, hits give low values 0.97 | S. cerevisiae deletion strains, locus YKL068W, hits give low values 0.984 | S. cerevisiae deletion strains, locus YKL085W, strain MDH1 (second series), hits give low values 0.977 | S. cerevisiae deletion strains, locus YKL085W, strain MDH1, hits give low values 0.977 | S. cerevisiae deletion strains, locus YKL160W, strain elf1, hits give low values 0.963 | S. cerevisiae deletion strains, locus YKL190W, strain CNB1, hits give low values 0.964 | S. cerevisiae deletion strains, locus YKR001C, strain vps1, hits give low values 0.975 | S. cerevisiae deletion strains, locus YKR026C, strain gcn3, hits give low values 0.979 | S. cerevisiae deletion strains, locus YKR091W, strain srl3, hits give low values 0.975 | S. cerevisiae deletion strains, locus YLL001W, strain dnm1, hits give low values 1.01 | S. cerevisiae deletion strains, locus YLL026W, hits give low values 0.991 | S. cerevisiae deletion strains, locus YLL041C, strain sdh2, hits give low values 0.968 | S. cerevisiae deletion strains, locus YLR027C, strain aat2, hits give low values 0.982 | S. cerevisiae deletion strains, locus YLR039C, strain RIC1, hits give low values 0.846 | S. cerevisiae deletion strains, locus YLR058C, strain SHM2, hits give low values 0.958 | S. cerevisiae deletion strains, locus YLR102C, strain apc9, hits give low values 0.973 | S. cerevisiae deletion strains, locus YLR113W, strain HOG1, hits give low values 0.951 | S. cerevisiae deletion strains, locus YLR221C, strain rsa3, hits give low values 1.01 | S. cerevisiae deletion strains, locus YLR258W, strain gsy2, hits give low values 0.981 | S. cerevisiae deletion strains, locus YLR262C, strain YPT6 (second series), hits give low values 0.939 | S. cerevisiae deletion strains, locus YLR262C, strain YPT6, hits give low values 0.843 | S. cerevisiae deletion strains, locus YLR268W, strain sec22, hits give low values 0.923 | S. cerevisiae deletion strains, locus YLR320W, strain mms22, hits give low values 1.01 | S. cerevisiae deletion strains, locus YLR330W, strain CHS5, hits give low values 0.974 | S. cerevisiae deletion strains, locus YLR342W, strain FKS1 (second series), hits give low values 0.957 | S. cerevisiae deletion strains, locus YLR342W, strain FKS1, hits give low values 0.968 | S. cerevisiae deletion strains, locus YLR357W, strain rsc2, hits give low values 0.998 | S. cerevisiae deletion strains, locus YLR370C, strain arc18, hits give low values 0.964 | S. cerevisiae deletion strains, locus YLR371W, strain rom2, hits give low values 1 | S. cerevisiae deletion strains, locus YLR384C, strain iki3, hits give low values 0.973 | S. cerevisiae deletion strains, locus YML016C, strain PPZ1, hits give low values 0.964 | S. cerevisiae deletion strains, locus YML032C, strain rad52, hits give low values 1.02 | S. cerevisiae deletion strains, locus YML120C, strain ndi1, hits give low values 0.971 | S. cerevisiae deletion strains, locus YML124C, strain tub3, hits give low values 0.979 | S. cerevisiae deletion strains, locus YMR058W, strain fet3, hits give low values 0.968 | S. cerevisiae deletion strains, locus YMR078C, strain ctf18, hits give low values 0.975 | S. cerevisiae deletion strains, locus YMR125W, strain sto1, hits give low values 0.958 | S. cerevisiae deletion strains, locus YMR129W, hits give low values 0.96 | S. cerevisiae deletion strains, locus YMR205C, strain PFK2, hits give low values 0.926 | S. cerevisiae deletion strains, locus YMR223W, strain ubp8, hits give low values 1.01 | S. cerevisiae deletion strains, locus YMR231W, strain pep5, hits give low values 0.972 | S. cerevisiae deletion strains, locus YMR263W, strain SAP30, hits give low values 0.947 | S. cerevisiae deletion strains, locus YMR307W, strain GAS1, hits give low values 1.08 | S. cerevisiae deletion strains, locus YNL067W, strain RPL9B, hits give low values 0.957 | S. cerevisiae deletion strains, locus YNL071W, strain lat1, hits give low values 0.961 | S. cerevisiae deletion strains, locus YNL128W, strain TEP1, hits give low values 0.927 | S. cerevisiae deletion strains, locus YNL153C, strain GIM3, hits give low values 0.951 | S. cerevisiae deletion strains, locus YNL183C, strain NPR1, hits give low values 0.947 | S. cerevisiae deletion strains, locus YNL209W, strain ssb2, hits give low values 0.986 | S. cerevisiae deletion strains, locus YNL233W, strain BNI4, hits give low values 0.942 | S. cerevisiae deletion strains, locus YNL248C, strain rpa49, hits give low values 0.952 | S. cerevisiae deletion strains, locus YNL250W, strain rad50, hits give low values 0.99 | S. cerevisiae deletion strains, locus YNL271C, strain bni1, hits give low values 0.991 | S. cerevisiae deletion strains, locus YNL298W, strain CLA4, hits give low values 0.984 | S. cerevisiae deletion strains, locus YNL307C, strain MCK1, hits give low values 0.948 | S. cerevisiae deletion strains, locus YNL322C, strain KRE1 (second series), hits give low values 0.989 | S. cerevisiae deletion strains, locus YNL322C, strain KRE1, hits give low values 0.965 | S. cerevisiae deletion strains, locus YNR049C, strain mso1, hits give low values 0.98 | S. cerevisiae deletion strains, locus YNR052C, strain pop2, hits give low values 0.98 | S. cerevisiae deletion strains, locus YOL006C, strain TOP1, hits give low values 0.867 | S. cerevisiae deletion strains, locus YOL012C, strain htz1 0.968 | S. cerevisiae deletion strains, locus YOL147C, strain pex11, hits give low values 0.987 | S. cerevisiae deletion strains, locus YOR001W, strain rrp6, hits give low values 0.95 | S. cerevisiae deletion strains, locus YOR061W, strain CKA2, hits give low values 0.944 | S. cerevisiae deletion strains, locus YOR069W, strain VPS5, hits give low values 0.977 | S. cerevisiae deletion strains, locus YOR070C, strain gyp1, hits give low values 0.968 | S. cerevisiae deletion strains, locus YOR080W, strain dia2, hits give low values 0.978 | S. cerevisiae deletion strains, locus YOR083W, strain WHI5, hits give low values 1.03 | S. cerevisiae deletion strains, locus YOR106W, strain vam3, hits give low values 0.982 | S. cerevisiae deletion strains, locus YOR136W, strain idh2, hits give low values 0.996 | S. cerevisiae deletion strains, locus YOR144C, strain elg1, hits give low values 0.97 | S. cerevisiae deletion strains, locus YOR184W, strain ser1, hits give low values 0.993 | S. cerevisiae deletion strains, locus YOR231W, strain MKK1, hits give low values 0.964 | S. cerevisiae deletion strains, locus YOR265W, strain rbl2, hits give low values 0.979 | S. cerevisiae deletion strains, locus YOR270C, strain vph1, hits give low values 0.909 | S. cerevisiae deletion strains, locus YOR290C, strain snf2, hits give low values 0.974 | S. cerevisiae deletion strains, locus YOR316C, strain cot1, hits give low values 0.977 | S. cerevisiae deletion strains, locus YPL051W, strain arl3, hits give low values 0.986 | S. cerevisiae deletion strains, locus YPL055C, strain LGE1, hits give low values 0.866 | S. cerevisiae deletion strains, locus YPL078C, strain atp4, hits give low values 0.97 | S. cerevisiae deletion strains, locus YPL106C, strain sse1, hits give low values 1.02 | S. cerevisiae deletion strains, locus YPL240C, strain hsp82, hits give low values 0.98 | S. cerevisiae deletion strains, locus YPL241C, strain CIN2, hits give low values 0.968 | S. cerevisiae deletion strains, locus YPL256C, strain CLN2, hits give low values 0.979 | S. cerevisiae deletion strains, locus YPR119W, strain clb2, hits give low values 0.985 | S. cerevisiae deletion strains, locus YPR141C, strain kar3, hits give low values 0.975 | S. cerevisiae deletion strains, locus YPR163C, strain tif3, hits give low values 0.973 | S. cerevisiae deletion strains, locus YPR167C, strain met16, hits give low values 0.971 | S. cerevisiae deletion strains, strain wtn01, hits give low values 0.94 | S. cerevisiae strains, strain wild type, hits give low values 0.967
active: S. cerevisiae deletion strains, locus YLR418C, strain cdc73, hits give low values 0.838
